Compound activity deposited in PubChem BioAssay by several laboratories.
In the library only some 1.4% were active in any assay of this set; here they are far more common.
GLD-1 TGE inh: GLD-1-TGE RNA interaction inhibition (C. elegans); Q17339; purified GLD-1 + fluorescein TGE RNA, fluorescence polarization; inhibition, % at 5.96 µM; 320,000 tested, 0.44% active; AID 2280;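 active = percent inhibition above a per-plate cutoff, the plate mean of test compounds plus 3 SD, cut at about 30% in these data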;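 note: 0% = DMSO wells with GLD-1 and probe and 100% = wells lacking GLD-1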
Bcl-xL primary: inhibitors of human Bcl-xL. AID 2129. Q07817. inhibition, % at 10.9 µM. GST-Bcl-xL / FITC-Bim BH3 peptide fluorescence polarization. 320,000 tested, 0.7% active;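 active = inhibition above the mean of all tested compounds plus 3 SD, cutoff set per campaign, cut at about 30% in these data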;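 note: 0% = DMSO wells and 100% = unlabeled Bim-BH3 peptide competitor; inhibitors lower millipolarization by displacing the labeled peptide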
Target sequence (Q07817 whole entry, looked up): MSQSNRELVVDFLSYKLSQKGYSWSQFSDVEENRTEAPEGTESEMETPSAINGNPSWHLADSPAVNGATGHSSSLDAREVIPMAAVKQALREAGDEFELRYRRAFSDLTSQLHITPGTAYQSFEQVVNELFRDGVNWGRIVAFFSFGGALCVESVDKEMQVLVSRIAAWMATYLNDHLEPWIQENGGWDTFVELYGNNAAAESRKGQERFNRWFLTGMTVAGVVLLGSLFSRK
E coli Lon inh: inhibitors of E. coli Lon protease; purified E. coli Lon protease, fluorescence polarization; 360,000 tested, 0.42% active; inhibition, % at 7.94 µM; P0A9M0; in the data active = inhibition above about 13%, passing the limit was not always enough;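 note: 0% = enzyme with probe and DMSO and 100% = no enzyme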
EBV gp42 inh: EBV gp42 inhibition; 220,000 tested, 0.42% active; inhibition, % (tested at 21.74 µM); Fluorescence polarization binding assay, mP read-out; Q1HVG2; in the data active = inhibition above about 50%
MEX-5 binding: C. elegans MEX-5 TCR-2 RNA binding activity; Q9XUB2; activity score (negative = inhibition of binding), % at 10 µM; 300,000 tested, 0.38% active; MEX-5/FITC-TCR2 RNA binding, fluorescence polarization; active compounds read low;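 active = inhibition past about -25% in most replicates, and total fluorescence under double the plate's negative control median, limit read from the data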;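 note: 0% = DMSO and -100% = 5 µM competing unlabeled TCR2 RNA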
Target sequence (Q9XUB2 whole entry, looked up): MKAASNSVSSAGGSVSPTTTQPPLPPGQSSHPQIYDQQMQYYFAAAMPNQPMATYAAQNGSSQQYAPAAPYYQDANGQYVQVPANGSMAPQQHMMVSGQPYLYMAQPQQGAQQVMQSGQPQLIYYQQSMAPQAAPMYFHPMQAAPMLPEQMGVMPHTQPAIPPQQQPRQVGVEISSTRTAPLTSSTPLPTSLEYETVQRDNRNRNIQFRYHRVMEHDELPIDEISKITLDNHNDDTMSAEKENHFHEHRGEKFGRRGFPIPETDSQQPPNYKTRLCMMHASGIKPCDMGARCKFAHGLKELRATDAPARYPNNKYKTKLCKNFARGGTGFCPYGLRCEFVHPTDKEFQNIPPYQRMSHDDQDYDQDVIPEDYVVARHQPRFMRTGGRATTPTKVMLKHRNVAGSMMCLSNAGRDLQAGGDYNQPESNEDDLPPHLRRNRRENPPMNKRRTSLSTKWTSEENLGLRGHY
MCL1-BIM inh: inhibitors of human MCL1 binding to BIM-BH3 peptide; GST-MCL1 / FITC-Bim-BH3 fluorescence polarization; AID 2057; 320,000 tested, 0.68% active; Q07820; inhibition, % at 10.9 µM;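 active = inhibition above the mean inhibition of all tested compounds plus 3 SD, set per campaign, cut at about 40% in these data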;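 note: 0% = DMSO wells and 100% = unlabeled Bim-BH3 peptide control; higher means more loss of mP so more displacement of Bim peptide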
E coli Lon conf: E. coli Lon inhibition confirmation | shares compounds with E coli Lon inh | purified E. coli Lon, fluorescence polarization | inhibition, % at 7.94 µM | 1,400 tested, 31% active; in the data active = inhibition above about 16%;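 note: 0% = enzyme with probe and DMSO and 100% = no enzyme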
Numbers without * were called inactive; ? = inconclusive; nt = no result given; + = active, no number.

SMILES | GLD-1 TGE inh | Bcl-xL primary | E coli Lon inh | EBV gp42 inh | MEX-5 binding | MCL1-BIM inh | E coli Lon conf
Cc1c([N+](=O)[O-])nnn1-c1cc(Cl)cc(Cl)c1 | -7 | 4 | 28* | -10 | 3 | -1 | 1
c1cc2c3c(cccc3c1)C(N1CCCCC1)=N2 | 30 | 27 | 27* | 27 | -18 | 27 | 52*
CCN(CC)CCCNc1ccc2ncn3c4ccc(O)cc4c(=O)c1c23 | nt | nt | + | nt | nt | nt | +
CCOC(=O)Cn1nc(-c2ccc(F)cc2)cc(Cc2ccccc2)c1=O | 5 | -2 | 1 | nt | 1 | -8 | nt
CCOc1ccc(C2C3=C(CCCC3=O)Nc3ccc4ncccc4c32)cc1 (centres undefined) | 7 | 1 | 3 | 4 | 1 | 2 | nt
NC(=O)c1ccsc1NC(=O)CS(=O)(=O)c1ccc(F)cc1 | -6 | 3 | -14 | nt | 2 | 5 | nt
Nc1nc(N)c(N=Nc2ccccc2)c(=O)[nH]1 | nt | nt | 2 | nt | nt | nt | nt
COc1ccc(NC(=O)/C(C#N)=C\c2ccc(Br)o2)cc1 | 0 | 0 | -6 | 33 | 0 | 15 | nt
O=C(CN1CCCc2ccccc21)NC(=O)NCc1ccco1 | 6 | 10 | 53* | 3 | 1 | 16 | -3
CCCOC(=O)c1ccc(-c2ccc(C=O)o2)cc1 | 6 | -1 | 5 | -7 | -2 | 8 | nt
O=C(NCc1ccccc1Cl)C1CCN(C(=O)c2ccco2)CC1 | 2 | 0 | nt | nt | 0 | -1 | nt
CC(=O)Nc1cc(-c2ccccc2N(C)C)cn2c(-c3cccc(C(F)(F)F)c3)cnc12 | nt | nt | + | nt | nt | nt | 9
C(/C=C/c1ccccn1)=C\c1ccccc1 | 0 | 12 | 36* | nt | 1 | 10 | 2
CC(=O)Nc1ncc(Sc2ccc([N+](=O)[O-])cc2)s1 | nt | nt | -1 | nt | nt | nt | nt
Cc1ccc(NC(=O)COc2ccccc2C(N)=O)cc1S(=O)(=O)N1CCCCCC1 | 4 | -6 | 22* | nt | nt | -10 | 1
C#CCN(Cc1ccco1)C(=O)c1ccc(OC2CCN(Cc3ccccn3)CC2)cc1 | 4 | 11 | -6 | nt | -1 | 2 | nt
CCOC(=O)[C@H]1[C@H]2COc3ccc(OC)cc3[C@@H]2N2C(=O)CN(Cc3ccc(F)cc3)C(=O)[C@@]12C | -3 | 1 | 8 | nt | nt | 1 | nt
CCOc1ccc(CNC(=O)CN2C(=O)CSc3ccc(S(=O)(=O)N4CCOCC4)cc32)cc1OC | 1 | 2 | 64* | nt | 1 | 2 | 0
Cc1cc(Br)ccc1OCC(=O)NNC(=O)c1cnccn1 | -4 | 2 | 71* | -15 | -8 | 11 | -7
COCCNC(=O)c1c[nH]c2ccc(S(=O)(=O)Nc3ccccc3F)cc2c1=O | -4 | 9 | 18* | nt | 2 | 5 | 9
Cc1ccc(C(=O)Nc2cccc3ccccc23)cc1 | 6 | -2 | -8 | nt | -2 | -5 | nt
Cc1cc(=O)n(CCO)c(O)c1C#N | 26 | 12 | -1 | -2 | -10 | 10 | nt
CCc1cccc(CC)c1N1C(=O)C2=C(SCCCS2)C1=O | nt | nt | 180* | nt | nt | nt | 160*
Cc1ccc(S(=O)(=O)N2CN(Cc3ccco3)c3nc4ccccc4nc32)cc1C | 11 | 10 | 15* | -11 | 7 | 12 | -7
c1ccc(C2(Cn3ccc4ccccc43)OCCO2)cc1 | 13 | 5 | 25* | 4 | -5 | 5 | 4
SMILES | GLD-1 TGE inh | Bcl-xL primary | E coli Lon inh | EBV gp42 inh | MEX-5 binding | MCL1-BIM inh | E coli Lon conf
O=C(c1ccco1)N1CCN(Cc2nc3ccccc3[nH]2)CC1 | 2 | nt | 1 | nt | nt | nt | nt
CCSc1nnc(-c2cccs2)o1 | -6 | 3 | 65* | -4 | -2 | 6 | -3
CC(=O)Nc1cncc(-c2cnn(CC(C)C)c2)n1 | nt | nt | 3 | nt | nt | nt | nt
COc1ccc(C2Nc3ccccc3NC3=C2C(=O)CC(C)(C)C3)cc1 (centres undefined) | 7 | 5 | 64* | nt | -2 | 5 | 10
O=S(=O)(Nc1ccc(O)c(NS(=O)(=O)c2ccccc2)c1)c1ccccc1 | 11 | 8 | 18* | nt | -20 | 24 | 3
CC1=CC2(C#N)C3(N=C(N)C2(C#N)C(c2ccccc2)N1)OCCO3 (centres undefined) | nt | nt | 16 | -27 | nt | nt | nt
Cc1cccc(/N=C/c2sc3ccccc3c2O)n1 | -61 | -46 | -46 | -18 | -1 | -63 | nt
CC(C)n1c(S(=O)(=O)O)nc2ccccc21 | 2 | -3 | 14* | 10 | -4 | -5 | -1
OCCN(CCO)c1nc(N2CCCCC2)c2nc(N(CCO)CCO)nc(N3CCCCC3)c2n1 | 155* | nt | 148* | 135* | nt | nt | 159*
COC(=O)c1sc2cc(=O)n(-c3cccc(C(F)(F)F)c3)nc2c1O | 5 | 11 | -3 | -8 | 0 | 17 | nt
Cc1ccc(S(=O)(=O)c2cc3c(=O)n4cccc(C)c4nc3n(Cc3ccncc3)c2=N)cc1 | 4 | 10 | -6 | nt | -2 | 5 | nt
O=C(CCCCCNc1nc(=S)[nH]c2ccccc12)NCCC1=CCCCC1 | -1 | 7 | 0 | -23 | 1 | 3 | nt
COc1cccc(-n2c(Cc3cc(=O)[nH]c(=O)[nH]3)nnc2SCC(=O)N2CCCCC2)c1 | 11 | 9 | 16* | -6 | -5 | 7 | 23*
CCN(CC)c1ccc2cc(-c3nnc(-c4ccccc4)o3)c(=O)oc2c1 | -140 | -6 | -434 | 21 | ? | -46 | nt
O=C(COc1cccc(F)c1)Nc1nc(-c2ccccn2)cs1 | nt | nt | 7 | nt | nt | nt | nt
O=C(c1[nH]ncc1-c1ccccc1)C1CO1 (centres undefined) | 4 | 2 | 50* | -14 | -3 | 3 | 21*
CCOc1ccc(C2Nc3ccccc3NC3=C2C(=O)CC(C)(C)C3)cc1OC (centres undefined) | 3 | 1 | 29* | nt | 0 | -4 | -2
Cc1ccccc1[C@@H](NC(=O)OC(C)(C)C)C(=O)OC(C)(C)C | 1 | 1 | -11 | nt | nt | -1 | nt
N#Cc1c(=O)c2nc(NCCCO)ncc2n2c(=O)c3ccccc3[nH]c12 | 0 | 14 | -2 | -9 | 2 | 13 | nt
Cc1ccc(S(=O)(=O)N2CCc3cc4c(cc3C2C)OCCCO4)cc1 (centres undefined) | 8 | -2 | 18* | nt | 1 | -3 | 2
Cc1cc(C)c(NC(=O)C2CCN(S(C)(=O)=O)CC2)c(C)c1 | nt | nt | -4 | nt | nt | nt | nt
CCOC(=O)N1CCN(S(=O)(=O)c2c(C)nc3scc(C)n3c2=O)CC1 | -3 | 1 | 2 | nt | -1 | 1 | nt
COCCCn1c(=O)c2ccccc2n(CC(=O)NC2CCCCC2)c1=O | 10 | 3 | 2 | nt | 2 | -1 | nt
O=c1oc2cc(O)ccc2cc1-c1nc2ccccc2o1 | nt | nt | -64 | nt | nt | nt | nt
COc1ccccc1-n1c(SCC(=O)NC2CCS(=O)(=O)C2)nc2ccccc2c1=O (centres undefined) | 9 | -3 | 19* | nt | nt | -3 | 2
COc1ccc(C(=O)C2CC2c2ccc3c(c2)OCO3)cc1 (centres undefined) | 2 | 2 | 3 | 0 | 1 | -3 | nt
